Source: the supplement of paper PMC6555819

These sequences were tested on VDR:RXRa (NR concentration 270 nM, RXRa partner concentration 90 nM) (assay: PBM binding z-score (relative to random genomic background probes); higher = stronger binding; sequences stand for … in GC…GCGATTGACAGCGTAGAATGAAGG).
Experimental: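 Protein-binding microarray (Agilent 4x180K custom design, double-stranded 60-nt probes: 5' GC cap, 34-nt variable region, 24-nt constant primer region; full probe sequence given). Purified or IVT nuclear receptor:RXRα heterodimers (3:1 NR:RXRα, mostly 270:90 nM) or homodimers were incubated for 1 h in PBS with 2% milk and no ligand, then detected with Alexa488 antibodies. Fluorescence from o1-orientation probes (~5 replicates averaged) was converted to z-scores against 500 random hg19 background probes. Variable regions are seed direct-repeat (DR0–DR5) sites, all their single-nucleotide variants and half-site ablations.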
Work on CCTAGCAGGGCAATCTGGGTCACTCAAGGCTTGA yielded a PBM binding z-score of 1.08.
Work on TAGCCTAGCTCATTGGGCCAGTATAGTACGCATC yielded a PBM binding z-score of -0.69.
Work on ACTAGCAGGCCAAGTTTGGGTCACGCAAACAAAG yielded a PBM binding z-score of 1.36.
ACTCGGAGGACAAAAGTCAGAGCTACGCCAGTGA showed a PBM binding z-score of -0.553.
CCTACTGGGCCATCAGGTCATTGTTATCAACGTT was tested, and the PBM binding z-score was 1.52.
With CAAATTAGGTCACGAAAGGTCAAAGTCGAATGAC the PBM binding z-score was 7.06.
TCTATTAGTTGAAGGGCTACCGACGAGTCCGTTT was tested, and the PBM binding z-score was 0.745.
CCTGTTAGTTGACCATAAGGGCAACCGAAGCTCG was tested, and the PBM binding z-score was 0.474.
With ACTAGCAGACCAAGTTTGGGTCACTCAAACAAAG the PBM binding z-score was 0.245.
GATACAGGGTCAGCTAGAGGCCAGCGTATGGAAA showed a PBM binding z-score of 3.
For CTTACTGGGCCACGAAAGGTCATTGATTCAGTGA, the PBM binding z-score was 4.64.
For CGTCCAAGGTCAGAGAGGTCAGTGAGTGCCGAGT, the PBM binding z-score was 7.44.
In the case of CCAGACAGGTGAGAAGATAACTCAGCCTCGATTA, the PBM binding z-score is reported as 0.035.
ACTAGCAGGCCAAGTTTGGGTCACTCTAACAAAG showed a PBM binding z-score of 0.395.
In the case of GGAGCGAGGGCATTCGAGTTGATAGCATGGCGAT, the PBM binding z-score is reported as 3.31.
Sequence CAAACTAGGTCACCGGAAGGTCAAGGTCCGCATG has a PBM binding z-score of 5.58.
Sequence TCATCTAGGTAAAGGTGAAAGTCGAACGATATGA has a PBM binding z-score of 0.95.
With CCTTACGGGTCAATGTTATAGCACGGGTGGTACG the PBM binding z-score was 2.57.
For ACAGACAGGTGGTGAAGGTAACTCAGGCTATCAT, the PBM binding z-score was -0.0297.
Work on GCTATTAATTGAAAGGGCAACCGAATGATTCTCG yielded a PBM binding z-score of 0.257.
Work on TTACAAAGGTGAAGGTCGTTGATCCCTCTGTAGA yielded a PBM binding z-score of 2.19.
Work on CCGACTGGGGCAAAAGTTACCATACTCAGTACGA yielded a PBM binding z-score of -0.267.
CGAACTAGGTCAAGTACAGTGAATCTCCGCACGC was tested, and the PBM binding z-score was 2.02.
For TCTCGTAGGACACGAAGGTCAGAGCTTTCCAGAG, the PBM binding z-score was 1.71.
For TCGAGTAGGTTAAGGGCATTCAGAATGGCGTCGA, the PBM binding z-score was 0.959.
TCATATACGTAATACAGGTGAAAGTCGGCATCTA was tested, and the PBM binding z-score was 1.29.
GCTTACGGGTCAAAGGTTATAGCCTGAATAGAAT gave a PBM binding z-score of 5.72.
For AGATGTAGGTTACATCCGGGTCATTCAGGCTATG, the PBM binding z-score was 4.
Sequence ATACCGAGGTGATCGTGAGGTCGTTGATACTAAC has a PBM binding z-score of 3.69.
AGAATGAGGTTATTAACATCAGGGAATTGCGGTC showed a PBM binding z-score of 1.31.
CCTCGGAGGACAACAGGAGGTCAGTGCTGCCAGA was tested, and the PBM binding z-score was 1.59.
CCTTACGGGTCAATCCAGGTTATAGCATCGGAGT showed a PBM binding z-score of 4.64.
For CCGAGTAGGGTATGGGGCATTCAGGCAACGGTGA, the PBM binding z-score was -0.217.
In the case of AGTCAAAGTTCGGGACGAGGTAACGTAAAGCACG, the PBM binding z-score is reported as 0.784.
With TCTAGCAGACCAGAGGGTCACTCAAGAGGTACGG the PBM binding z-score was 1.08.
With ATATGTAGGTTGAGGGTCATTCAGGTTGGTTCGC the PBM binding z-score was 4.78.
For CAAACTAGGTCACAGAGGTCAAAGTCCGTGCGTA, the PBM binding z-score was 8.16.
GGAACGAGGGCATTCGAGTTTATAGCATGGCGAT gave a PBM binding z-score of 5.31.
CCTACCGGGCCAAAGGTCATTGATTCCAATGCTC gave a PBM binding z-score of 4.8.
For TCTATTAGTTGATTAGGGCACCCGAAACAGCGGA, the PBM binding z-score was 0.698.
